Hits are enriched below; roughly 9.8% of the tested compounds scored in any of these assays.
HTT cytoprotect: Huntington cell model cytoprotection by ATP luminescence; PC12 HTT-Q103 induced, cytoprotection, ATP luminescence, 40 h; Potency, µM (series often up to 56.4 µM), for inactives: cytoprotection (ATP increase), hits mostly activators; hit rate 0.14% among 230,000; AID 1471; active = well fitted curve in the direction sought with a large enough effect; inconclusive = small, poorly fitted or top-dose-only effect, or another doubt; inactive = no such curve, though single readings can be large; an effect the other way counts as inactive or inconclusive; note: potency is the fitted concentration of half-maximal effect; % of control where 0% means no effect; nearly all actives have a fitted effect of over 45% in size
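Huntington model: PC12 line, ecdysone-inducible HTTQ103 exon1–GFP, tebufenozide 100 nM. Test articles in a dose series. Endpoint luminescence from cellular ATP.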
CBFb-RUNX1 inh: blocks binding between human CBF-beta and RUNX1. Q01196+Q13951. AlphaScreen CBFb-His/RUNX1-biotin binding, biochemical. Potency, µM (highest dose often 59.8 µM), without a hit: top-dose activity, negative = inhibition, most hits filed as inhibitors. 230,000 tested, under 10 active. AID 1477; active = well fitted curve in the direction sought with a large enough effect; inconclusive = small, poorly fitted or top-dose-only effect, or another doubt; inactive = no such curve, though single readings can be large; an effect the other way counts as inactive or inconclusive; note: % of control where 0% means no effect
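Compounds were screened at multiple concentrations against a preformed CBF-beta(His)/RUNX1(biotin) complex (30 nM of each) for 15 min at room temperature, followed by 90 min with nickel and streptavidin beads and AlphaScreen reading.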
JMJD2E inh: inhibitors of human JMJD2E histone demethylase. B2RXH2. JMJD2E catalytic domain, FDH-coupled NADH fluorescence (FDH is formaldehyde dehydrogenase). Potency, µM (highest dose often 57.1 µM), inactives show at the highest dose activity change, negative = inhibition, hits mostly inhibitors. hit rate 1.6% among 230,000;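 note: potency is the fitted concentration of half-maximal effect; 0% = wells with enzyme and -100% = buffer wells without enzyme; nearly all actives have a fitted effect of over 50% in size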
HttQ103 aggreg: inhibitors of mutant huntingtin aggregate formation in PC12 cells; PC12 HttQ103-GFP aggregates, Acumen cytometry, 40 h; Potency, µM (series often up to 46.1 µM), for the others: at the highest dose activity change, negative = inhibition, most hits filed as inhibitors; hit rate 1.1% among 220,000; active = well fitted curve in the direction sought with a large enough effect; inconclusive = small, poorly fitted or top-dose-only effect, or another doubt; inactive = no such curve, though single readings can be large; an effect the other way counts as inactive or inconclusive; note: potency is the fitted concentration of half-maximal effect; % is set by controls: 0 for no effect and ±100 for the full control effect; nearly all actives have a fitted effect of over 60% in size
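PC12 cells stably carrying ecdysone-inducible HTT exon 1 Q103–GFP were induced with tebufenozide (100 nM final) and treated with library compounds in titration. GFP aggregates in lysates were counted by laser scanning cytometry.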
ALDH1A1 inh: ALDH1A1 (human) enzyme inhibition | Potency, µM (titrated, usually from 75.3 µM), for inactives: top-dose activity, negative = inhibition, usual class: inhibitors | hit rate 7.3% among 220,000 | Purified ALDH1A1, NADH fluorescence, propionaldehyde substrate | P00352 | AID 1030;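 note: potency is the fitted concentration of half-maximal effect; plate controls were no enzyme wells and a reference inhibitor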
Target sequence (P00352 whole entry, looked up): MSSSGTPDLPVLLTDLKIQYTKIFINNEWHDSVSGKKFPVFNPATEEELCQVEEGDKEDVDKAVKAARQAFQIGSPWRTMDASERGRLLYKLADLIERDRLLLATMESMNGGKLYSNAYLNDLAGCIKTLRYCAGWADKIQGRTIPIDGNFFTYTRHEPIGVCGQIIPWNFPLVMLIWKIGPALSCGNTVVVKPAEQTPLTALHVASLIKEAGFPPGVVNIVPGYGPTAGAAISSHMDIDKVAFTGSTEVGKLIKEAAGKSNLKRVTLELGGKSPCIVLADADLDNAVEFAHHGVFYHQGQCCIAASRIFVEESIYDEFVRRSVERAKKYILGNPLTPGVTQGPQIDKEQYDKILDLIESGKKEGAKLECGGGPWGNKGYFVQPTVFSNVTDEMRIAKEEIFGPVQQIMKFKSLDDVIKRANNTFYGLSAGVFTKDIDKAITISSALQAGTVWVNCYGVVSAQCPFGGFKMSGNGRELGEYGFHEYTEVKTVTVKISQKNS
HPGD block: inhibitors of human 15-hydroxyprostaglandin dehydrogenase (HPGD). purified HPGD, NADH fluorescence kinetic, PGE2 substrate. Potency, µM, for the others: top-dose activity change, negative = inhibition, most hits filed as inhibitors. hit rate 4.3% among 150,000; note: potency is the fitted concentration of half-maximal effect; % is set by controls: 0 for no effect and ±100 for the full control effect
Target sequence (P15428 whole entry, looked up): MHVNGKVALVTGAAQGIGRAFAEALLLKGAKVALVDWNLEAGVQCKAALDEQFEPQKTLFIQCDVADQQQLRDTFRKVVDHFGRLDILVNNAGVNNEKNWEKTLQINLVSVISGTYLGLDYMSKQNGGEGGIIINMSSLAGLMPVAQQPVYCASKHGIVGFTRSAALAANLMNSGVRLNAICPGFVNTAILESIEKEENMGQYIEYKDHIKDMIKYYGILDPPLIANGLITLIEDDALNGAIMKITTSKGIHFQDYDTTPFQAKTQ
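NADH formation kinetics: reaction with 30 uM PGE2 and 1 mM NAD+ (final), 20 nM enzyme, Tris-HCl pH 8 with Tween 20, after 15 min compound preincubation at room temperature. Fluorescence change, last versus first of five reads.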
An asterisk follows results filed as active; ? = inconclusive; nt = no result given; ! = a repeat was not active; [ ] = another dose, or the depositor's remark. Unless noted, calls come from the whole dose curve; as a rule, active = well fitted inhibition curve with a large enough effect (not every such curve was filed as active); inconclusive = small, poorly fitted or top-dose-only effect, or another doubt; inactive = no such curve, though single readings can be large or run the other way.

SMILES	HTT cytoprotect	CBFb-RUNX1 inh	JMJD2E inh	HttQ103 aggreg	ALDH1A1 inh	HPGD block
O=c1[nH]c(=S)[nH]c(O)c1N=Nc1ccc(SC(F)F)cc1	-18%[10 µM]	-12%	-2%	-16%[9.22 µM]	20µM*	nt
CCNC(=O)[C@@H]1O[C@@H](n2cnc3c(N)ncnc32)[C@@H](O)[C@H]1O	7%[1.9 µM]	nt	nt	nt	nt	nt
CNCC/C=C/c1cccnc1	13%	18%	nt	nt	1%	nt
CC(N)C(O)c1ccc(O)c(O)c1 (configuration not stated)	?	3%	16µM*	nt	1%	3%
ClCCl	21%	-4%[21.7 µM]	nt	nt	?	-7%
CCOC(=O)c1ncc2[nH]c3ccc(OCc4ccccc4)cc3c2c1COC	-20%	?	nt	nt	?	?
CCN(CC)c1ccc(/C=C2\C(=O)NC(=O)N(CC3CCCO3)C2=O)cc1 (configuration not stated)	31%[10 µM]	0%	?	-12%	0.25µM*	25µM*
CCN(C(=O)CN1CC=C(c2ccccc2)CC1)c1c(N)n(Cc2ccccc2)c(=O)[nH]c1=O	18%[10 µM]	-2%	-12%	-2%	4%	nt
C[C@@H]1OC=C2[C@@H](O)[C@H]3O[C@H]3C(=O)[C@@]23[C@H]1[C@H]1C2=C([C@@H](O)[C@H]4O[C@@H]4C2=O)[C@@H]3O[C@@H]1C	5.6µM*	7%[13.1 µM]	nt	nt	12%[13.5 µM]	nt
O=CC1=C(N2CCOCC2)/C(=C\c2ccccc2)CC1	-8%	-7%	9%	10%	3.5µM*	nt
CN1C(=O)C(=Cc2ccc(N3CCCCC3)o2)C(=O)N(C)C1=S	-28%	5%	-3%	14%	14µM*	-23%
Oc1ccccc1O	-89%	-19%	14µM*	nt	14µM*	18µM*
Nc1ccc([N+](=O)[O-])cc1[N+](=O)[O-]	8%	0%[21.7 µM]	nt	nt	-10%	-2%
Cc1ccc(-n2nnnc2SCC(=O)Nc2sc(C)c(C)c2C#N)cc1C	-28%[10 µM]	16%	2%	31%	16µM*	-20%
ClC(Cl)=C(Cl)Cl	-5%	7%[21.7 µM]	nt	nt	14%	-5%
CCCCC(CC)COC(=O)c1ccccc1C(=O)OCC(CC)CCCC (configuration not stated)	-13%	5%[21.7 µM]	nt	nt	22µM*	-7%
CCOc1ccc(-n2c(O)c(N=Nc3c(C)n(C)n(-c4ccccc4)c3=O)c(=O)[nH]c2=O)cc1	5%[10 µM]	-20%	7.9µM*	21%[9.22 µM]	16µM*	nt
CC(=O)/C=C/c1ccccc1	-16%	9%[21.7 µM]	nt	nt	2%	-9%
COC(C(=O)C(O)C(C)O)C1Cc2cc3cc(OC4CC(OC5CC(O)C(OC)C(C)O5)C(OC(C)=O)C(C)O4)c(C)c(O)c3c(O)c2C(=O)C1OC1CC(OC2CC(OC3CC(C)(O)C(OC(C)=O)C(C)O3)C(O)C(C)O2)C(O)C(C)O1 (configuration not stated)	-159%	nt	nt	0.18µM*	nt	nt
C[C@]12C=CC(=O)C=C1CCC1C2=CC[C@]2(C)[C@@H](C(=O)CN3CCN(c4cc(N5CCCC5)nc(N5CCCC5)n4)CC3)CC[C@@H]12 (some centres not stated)	nt	-7%	?	nt	?	-18%
O=C1NC(=O)N(Cc2ccc(F)cc2)C(=O)/C1=C\c1ccc([N+](=O)[O-])s1	-3%[10 µM]	?	28µM*	-13%[9.22 µM]	nt	nt
CC[C@H](C)[C@H](NC(=O)[C@H](CCCN=C(N)N)NC(=O)[C@H](CCCN=C(N)N)NC(=O)[C@H](CC(C)C)NC(=O)[C@H](Cc1ccccc1)NC(=O)CNC(=O)CNC(=O)[C@@H](N)Cc1ccc(O)cc1)C(=O)O	-32%	-4%	nt	nt	5%	nt
NC(N)=Nc1ccc2[nH]c3c(c2c1)C[C@@]1(O)[C@H]2Cc4ccc(O)c5c4[C@@]1(CCN2CC1CC1)[C@H]3O5	nt	4%	10µM*	nt	1.6µM*	3.2µM*
Cc1cnc2c(C(=O)O)c(Cl)ccc2c1	nt	16%	nt	nt	nt	nt
O=C1NC(=O)N(c2ccc(F)cc2)C(=O)/C1=C/c1ccc(N2CCOCC2)cc1	1%	-2%	?	-4%	4µM*	nt
SMILES	HTT cytoprotect	CBFb-RUNX1 inh	JMJD2E inh	HttQ103 aggreg	ALDH1A1 inh	HPGD block
Nc1nc(N)c(N=Nc2ccc([As](=O)(O)O)c(O)c2)c(N)n1	-9%[10 µM]	nt	nt	nt	9%[13.5 µM]	-3%
CN(C)[C@@H]1C(=O)C(C(N)=O)=C(O)[C@]2(O)C(=O)C3=C(O)c4c(O)cccc4[C@](C)(O)[C@H]3C[C@@H]12	-20%[10 µM]	nt	nt	nt	-1%[13.5 µM]	-29%
CCOc1cc(C=O)ccc1O	3%	15%[21.7 µM]	nt	nt	25µM*	-16%
Cc1ccc(O)c(C(=O)c2cc(C(=O)NCc3ccccc3)c(=O)n(Cc3ccccc3)c2)c1	-5%[10 µM]	-4%	-3%	5%	?	-29%
O=C1NC(=O)C2(Cc3ccccc3N3CCCC32)C(=O)N1c1ccc(Cl)cc1 (configuration not stated)	-19%[0.074 µM]	-6%	25µM*	4%	?	?
C=CCN1C(=O)/C(=C/c2ccc(N3CCOCC3)o2)C(=O)NC1=S	-7%[0.074 µM]	4%	-4%	-4%	-6%	28µM*
COc1ccc(-n2c(SC)nc3ccccc3c2=O)cc1	-23%	23%	2%	-17%	10%	1%
Cc1cc(C=C2C(=O)N(C)C(=S)N(C)C2=O)c(C)n1-c1ccncc1	11%[10 µM]	-20%	0%	-24%[9.22 µM]	?	nt
COc1cccc(-n2c(/C=C/c3ccc(O)c(O)c3)nc3ccccc3c2=O)c1	-14%[10 µM]	-26%	32µM*	12%[9.22 µM]	25µM*	nt
CC(=O)Nc1ccc(S(=O)(=O)N(C)CCOCc2ccccc2)cc1	3%	-7%	0%	11µM*	?	-7%
N/C(=N\N=C\c1ccc(O)cc1O)N[N+](=O)[O-]	-6%	-9%	25µM*	8%	4%	-14%
CC(=NCc1cccnc1)c1c(O)n(Cc2ccccc2)c(=O)[nH]c1=O	0%[10 µM]	-9%	-10%	20%	?	28µM*
NNCc1cccc(O)c1	-1%[10 µM]	17%	22µM*!	0%[9.22 µM]	7%	-10%
Cc1cc(C)cc(N2C(=O)/C(=C\c3ccc(N4CCN(C)CC4)o3)C(=O)NC2=S)c1	20%[10 µM]	-8%	-15%	17%[9.22 µM]	nt	nt
CC(C)n1c(=O)c(C=Nc2ccc(F)cc2)c(O)n(Cc2ccco2)c1=O	25%[10 µM]	4%	-6%	19%	11µM*	-30%
COc1cccc(N2C(=O)NC(=O)/C(=C/c3ccc([N+](=O)[O-])s3)C2=O)c1	-9%[10 µM]	?	25µM*	2%[9.22 µM]	nt	nt
CCC1COC(Cn2cncn2)(c2ccc(Cl)cc2Cl)O1 (configuration not stated)	nt	2%	nt	nt	nt	nt
CC(C)CN(C(=O)CN1CC=C(c2ccccc2)CC1)c1c(N)n(CC(C)C)c(=O)[nH]c1=O	13%[10 µM]	1%	28µM*	17%	-3%	nt
COc1ccccc1-n1c(-c2ccoc2)nc2ccccc2c1=O	-13%	1%	3%	10%	?	-11%
Cc1cc[c]([Sb]2[O]C([C@H](O)[C@H](O)C(=O)O)[C@@H](CO)[O]2)cc1 (some centres not stated)	nt	nt	nt	nt	3%[13.5 µM]	1%
C[C@@H]1CC[C@H]2[C@@H](C)C(=O)O[C@@H]3OC4(C)CC[C@@H]1[C@]32OO4	nt	?	nt	nt	25µM*	-8%
